From PubChem BioAssay
Tgondii IFNg: inhibitors of Toxoplasma gondii growth with IFN-gamma; Toxoplasma gondii growth in IFN-gamma-treated host cells; active compounds read low; activity change, negative = inhibition, % (no concentration beside the values); actives 3.8% (n = 69,000); AID 1259416; in the data active means activity change below about -70%, passing the limit was not always enough;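 further: host cells are HeLa cells infected with Toxoplasma gondii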
Starred values were filed as active, the others as inactive; ! = not active in a repeat. The full list was thinned out, with hits kept by preference.

For CC(C)(C)n1nc(-c2cccc3ccccc23)c2c(N)ncnc21 the results were Tgondii IFNg -76.0*!.
`O=C(NCc1cccc(F)c1)c1cc2c(s1)CCN2C(=O)c1ccccc1` gave Tgondii IFNg -81.8*.
`CCOc1ccc(S(=O)(=O)c2ccc(Cl)cc2)cc1` gave Tgondii IFNg 16.3.
Screening Cc1cnccc1-c1cn(C)nc1-c1cccc(CNC(=O)Cc2cccnc2)c1 returned Tgondii IFNg -19.3.
`O=C(c1ccc(Br)cc1)N1CCc2c([nH]c3ccccc23)C1c1ccc(Cl)cc1` (stereo not drawn) gave Tgondii IFNg -94.9*.
Screening COc1ccc(S(=O)(=O)Nc2cncc(C(=O)Nc3ccc(F)cc3F)c2)cc1OC returned Tgondii IFNg 35.2.
For Cc1nccn1CC1CCCN(Cc2c(Cl)cncc2Cl)C1 (stereo not drawn) the results were Tgondii IFNg 1.2.
Screening Cc1noc(C)c1C(=O)N1CCC(c2ccncc2)CC1 returned Tgondii IFNg -22.4.
`CCCn1ncc(C(=O)NCc2ccc(-c3noc(C)n3)cc2)c1C` gave Tgondii IFNg -13.5.
Screening CCc1ccccc1-c1ccc2cc[nH]c(=O)c2c1 returned Tgondii IFNg 1.6.
For COc1ccc(Cl)cc1S(=O)(=O)N1CCc2nc(-c3ccc(C)cc3)sc2C1 the results were Tgondii IFNg -63.0.
For CCOc1ccc(C2CCCN2C(=O)CNc2ccc3nnc(C)n3n2)cc1 (stereo not drawn) the results were Tgondii IFNg 0.4.
`O=C(NCCCOc1cccnc1)[C@H]1Cc2ccccc2CN1` gave Tgondii IFNg 3.9.
For CS(=O)(=O)NC[C@@]12COC[C@H]1CN(C(=O)C1CC(F)(F)C1)C2 the results were Tgondii IFNg 5.0.
Screening COc1cc(NC(=O)Nc2ccc(-c3nc(-c4cc(C)ccc4C)co3)cc2)cc(OC)c1 returned Tgondii IFNg -62.0.
CC(NC(=O)c1cc(-c2ccc(F)cc2)no1)c1nc2ccccc2n1C(C)C (stereo not drawn) was read as Tgondii IFNg -10.4.
Screening Cc1ccc(S(=O)(=O)NCc2nc(-c3cccc(Cl)c3)oc2C)cc1C returned Tgondii IFNg -24.5.
`CCOC(=O)c1nc(N2CCN(c3ccccc3)CC2)c2ccccc2n1` gave Tgondii IFNg 48.0.
CC(CNC(=O)c1cc(=O)c2ccccc2[nH]1)Oc1cccnc1 (stereo not drawn) was read as Tgondii IFNg 0.0.
`Cc1ccc(S(=O)(=O)N=Nc2c(O)[nH]c3ccccc23)cc1` gave Tgondii IFNg 30.8.
For COc1ccc(CN(C)C[C@@H]2OCCCC[C@H](C)Oc3ccc(NC(=O)C4CCCCC4)cc3C(=O)N([C@H](C)CO)C[C@H]2C)cc1 the results were Tgondii IFNg -24.5.
Cc1ccc(C(=O)N(CC(=O)NC2CCCC2)Cc2ccc3c(c2)OCO3)s1 was read as Tgondii IFNg -1.3.
COc1ccc(CN2CCCCCC2)cc1OCC(O)CN1CCCCCCC1 (stereo not drawn) was read as Tgondii IFNg -30.8.
`Cn1c(=O)c(-c2nc(-c3ccccc3)no2)c(O)c2ccccc21` gave Tgondii IFNg 70.1.
Screening Cc1cccc(C)c1-c1c(-c2ccccc2)ncn1CC(O)CO (stereo not drawn) returned Tgondii IFNg -6.0.
N#Cc1cc(Br)c(OCc2c(F)cccc2Cl)c(Br)c1 was read as Tgondii IFNg -78.0*.
Screening COc1cc(NCCS(=O)(=O)c2ccc(C)cc2)ncn1 returned Tgondii IFNg -0.1.
For CS(=O)(=O)c1ccc(-c2nc(-c3ccc(F)cc3)c(-c3ccncc3)[nH]2)cc1 the results were Tgondii IFNg 10.5.
For O=S(=O)(c1ccc(Cl)s1)n1cnc2ccccc21 the results were Tgondii IFNg -49.3.
`CNC(=O)CC1CC2(CCN(C(=O)N3CCCC3)CC2)Oc2ccccc21` (stereo not drawn) gave Tgondii IFNg -1.4.
Clc1ccc2c(c1)N=C(N1CCNCC1)c1ccccc1N2 was read as Tgondii IFNg -58.4.
`CNC(=S)N1N=C(c2c(-c3ccccc3)c3cc(Cl)ccc3[nH]c2=O)CC1c1ccc(N(C)C)cc1` (stereo not drawn) gave Tgondii IFNg 128.0.
For C[C@]12CC[C@@H]3c4ccc(OS(=O)(=O)O)cc4CC[C@H]3[C@@H]1CCC2=O the results were Tgondii IFNg 1.3.
Cc1cccc(NC(=O)c2cc(-c3ccccc3)nc3c(C)cc(C)cc23)c1 was read as Tgondii IFNg -59.6.
`CCN1c2cc(C)ccc2-n2cccc2C12CCN(C(=O)Nc1ccc(F)c(Cl)c1)CC2` gave Tgondii IFNg 0.2.
`COc1ccc2c3c(n(C)c2c1)[C@H](CO)N(C(=O)Nc1ccc(F)cc1)CC31CCN(Cc2ccccn2)CC1` gave Tgondii IFNg -17.6.
For COc1cc(F)ccc1-c1ccccc1NC(=O)CN the results were Tgondii IFNg -1.4.
Screening O=S(=O)(Nc1ccccc1N1CCOCC1)c1cc(Cl)sc1Cl returned Tgondii IFNg -84.6*.
For Cc1ccc(-c2nc(C)c(CCNC(=O)C(=O)Nc3ccc4c(c3)OCO4)s2)cc1 the results were Tgondii IFNg -69.4.
Screening COCCN1CCC2(CC1)CC(NCc1ccc(C)s1)c1ccccc12 (stereo not drawn) returned Tgondii IFNg -3.5.
Screening CCN(Cc1ccccc1)C(=O)CCN1CCCN(C)CC1 returned Tgondii IFNg -6.9.
CC(C)CN1CCN(C(=O)NCCc2ccc(F)cc2)C(C)C1=O (stereo not drawn) was read as Tgondii IFNg 4.1.
Cc1ccc(/C(=C\CN2CCCC2)c2ccccn2)cc1 was read as Tgondii IFNg -0.5.
`NC(=S)N=Nc1c(O)n(Cc2ccccc2)c2ccccc12` gave Tgondii IFNg -102.8*.
`Cc1ccsc1/C=N\NC(=O)c1ccc2c(c1)OCO2` gave Tgondii IFNg 242.9.
For COc1ccc2c(c1)OCC(Cc1ccc(OC)c(O)c1)C2=O (stereo not drawn) the results were Tgondii IFNg -75.2*.
